Source: PubChem BioAssay AID1159580 (chemical genetic matrix, 2015)
Values joined by “and” are separate entries in the source; they are usually repeats but may differ in a detail not shown here. Equal entries are not always repeated. Among all 5,500 compounds or so, about 2,000 (36%) were called active. Another 18% or so got no clear call; they are omitted. No stated cut-off is given here; in the data, active means normalized growth mostly below about 0.91 (no sharp cut-off); inconclusive means no clear call, values can overlap the other calls; inactive means mostly above about 0.92. This is one part of the list.

Test: chemical genetic growth profiling, strain panel (AID 1159580);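 further: tested at 20 µM; growth read once vehicle control cultures reached saturation at 30 °C; 1 = growth at the plate median or of vehicle wells; lower values mean less growth of the strain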
Details: S. cerevisiae deletion strains, growth OD

Measured: normalized growth

CN(C)[C@@H]1C(=O)C(C(N)=O)=C(O)[C@@]2(O)C(=O)C3=C(O)c4c(O)cccc4[C@@](C)(O)[C@H]3[C@H](O)[C@@H]12
inactive: locus YAL013W, strain DEP1, hits give low values 1.01 | locus YAL021C, strain ccr4, hits give low values 1.02 | locus YAL026C, strain drs2, hits give low values 1.01 | locus YAL030W, strain snc1, hits give low values 1 | locus YBL061C, strain skt5, hits give low values 1.02 | locus YBR009C, strain hhf1, hits give low values 1.01 | locus YBR021W, strain FUR4, hits give low values 0.99 | locus YBR023C, strain chs3, hits give low values 1.02 | locus YBR171W, strain sec66, hits give low values 1.02 | locus YBR229C, strain ROT2, hits give low values 1 | locus YBR231C, strain swc5, hits give low values 0.991 | locus YBR279W, strain paf1, hits give low values 1.02 | locus YCL011C, strain gbp2, hits give low values 1.01 | locus YCL016C, strain dcc1, hits give low values 1.01 | locus YCL029C, strain bik1, hits give low values 0.998 | locus YCL061C, strain MRC1, hits give low values 1.01 | locus YCL069W, strain vba3, hits give low values 1.02 | locus YCR088W, strain abp1, hits give low values 1.02 | locus YDL005C, strain med2, hits give low values 1.02 | locus YDL035C, strain GPR1, hits give low values 1 | locus YDL040C, strain nat1, hits give low values 1.03 | locus YDL074C, strain BRE1, hits give low values 1.01 | locus YDL101C, strain DUN1, hits give low values 1.01 | locus YDL134C, strain PPH21, hits give low values 0.995 | locus YDL185W, strain tfp1, hits give low values 0.988 | locus YDL192W, strain arf1, hits give low values 0.998 | locus YDR001C, strain nth1, hits give low values 1.02 | locus YDR069C, strain doa4, hits give low values 1 | locus YDR101C, strain arx1, hits give low values 1.01 | locus YDR137W, strain rgp1, hits give low values 0.975 | locus YDR150W, strain NUM1, hits give low values 1.01 | locus YDR159W, strain sac3, hits give low values 1.05 | locus YDR162C, strain NBP2, hits give low values 0.992 | locus YDR195W, strain ref2 1.01 | locus YDR297W, strain sur2, hits give low values 1.02 | locus YDR318W, strain mcm21, hits give low values 0.999 | locus YDR334W, strain swr1, hits give low values 1.01 | locus YDR335W, strain msn5, hits give low values 1.02 | locus YDR388W, hits give low values 1 | locus YDR392W, strain spt3, hits give low values 1.02 | locus YDR502C, strain sam2, hits give low values 0.994 | locus YEL003W, strain gim4, hits give low values 1.01 | locus YEL037C, strain rad23, hits give low values 1.02 | locus YEL061C, strain CIN8 (second series), hits give low values 1.01 | locus YEL061C, strain CIN8, hits give low values 1 | locus YER015W, strain faa2, hits give low values 1.01 | locus YER016W, strain bim1, hits give low values 1 | locus YER110C, hits give low values 1 | locus YER111C, strain swi4, hits give low values 1.01 | locus YER155C, strain BEM2 (second series), hits give low values 0.995 | locus YER155C, strain BEM2, hits give low values 1.01 | locus YER167W, strain BCK2, hits give low values 1.01 | locus YFR010W, strain ubp6, hits give low values 1 | locus YGL078C, strain dbp3, hits give low values 0.984 | locus YGL086W, strain mad1, hits give low values 0.982 | locus YGL167C, strain pmr1, hits give low values 1.01 | locus YGL173C, strain kem1, hits give low values 1 | locus YGL227W, strain vid30, hits give low values 1.04 | locus YGL240W, strain doc1, hits give low values 1.01 | locus YGL248W, strain PDE1, hits give low values 1 | locus YGL253W, strain hxk2, hits give low values 1.02 | locus YGR078C, strain PAC10, hits give low values 1 | locus YGR135W, strain pre9, hits give low values 0.987 | locus YGR252W, strain gcn5, hits give low values 0.967 | locus YHR013C, strain ard1, hits give low values 1 | locus YHR027C, strain rpn1, hits give low values 1.02 | locus YHR030C, strain SLT2, hits give low values 1 and 0.979 | locus YHR079C, strain IRE1 (second series), hits give low values 0.992 | locus YHR079C, strain IRE1, hits give low values 0.98 | locus YHR094C, strain hxt1, hits give low values 0.999 | locus YHR129C, strain ARP1, hits give low values 1.01 | locus YHR142W, strain chs7, hits give low values 1.05 | locus YHR200W, strain rpn10, hits give low values 1 | locus YIL066C, strain RNR3, hits give low values 1 | locus YIL073C, strain SPO22, hits give low values 1.02 | locus YIL125W, strain kgd1, hits give low values 0.998 | locus YIR030C, strain dcg1, hits give low values 0.997 | locus YJL092W, strain hpr5, hits give low values 1.02 | locus YJL095W, strain BCK1 (second series), hits give low values 1.02 | locus YJL095W, strain BCK1, hits give low values 0.987 and 0.979 | locus YJL115W, strain asf1, hits give low values 1.03 | locus YJL129C, strain trk1, hits give low values 1.05 | locus YJL134W, strain LCB3, hits give low values 1.01 | locus YJL154C, strain vps35, hits give low values 1.04 | locus YJL164C, strain tpk1, hits give low values 0.997 | locus YJL166W, strain qcr8, hits give low values 1.03 | locus YJL168C, strain set2, hits give low values 0.998 | locus YJL187C, strain SWE1 (second series), hits give low values 1.01 | locus YJR043C, strain POL32, hits give low values 0.992 | locus YJR066W, strain TOR1, hits give low values 0.928
